About 83,000 compounds went through this panel and 20% of them were active in at least one assay; those are over-represented in the sample as a whole.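 Single-dose data. Exposure time 48 hours. Values below 10 considered active.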 Calls of active or inactive are those of the source.
What was measured:
Assay in all cases: NCI-60 one-dose screen, 48 h (100 = growth as untreated, 0 = no growth, -100 = all killed)
[1] = test system: SK-MEL-2 melanoma; settings: 10 µM unless noted
[2] = test system: EKVX NSCLC; settings: 10 µM unless noted
[3] = test system: SN12C renal; settings: 10 µM unless noted
[4] = test system: TK-10 renal; settings: 10 µM unless noted
[5] = test system: ACHN renal; settings: 10 µM unless noted
[6] = test system: CAKI-1 renal; settings: 10 µM
[7] = test system: A498 renal; settings: 10 µM unless noted
[8] = test system: CCRF-CEM leukemia; settings: 10 µM unless noted
[9] = test system: MOLT-4 leukemia; settings: 10 µM unless noted
[10] = test system: SR leukemia; settings: 10 µM unless noted
[11] = test system: RPMI-8226 leukemia; settings: 10 µM unless noted
[12] = test system: OVCAR-8 ovarian; settings: 10 µM unless noted
[13] = test system: OVCAR-5 ovarian; settings: 10 µM unless noted
[14] = test system: OVCAR-4 ovarian; settings: 10 µM unless noted
[15] = test system: IGROV1 ovarian; settings: 10 µM unless noted
[16] = test system: OVCAR-3 ovarian; settings: 10 µM unless noted
[17] = test system: HS 578T breast; settings: 10 µM unless noted
[18] = test system: NCI/ADR-RES ovarian; settings: 10 µM unless noted
[19] = test system: SK-OV-3 ovarian; settings: 10 µM unless noted
[20] = test system: UO-31 renal; settings: 10 µM unless noted

Measured: growth

Cc1ccc(/C=C/CC(=O)Nc2ccc(C(=O)Nc3ccc(F)cc3N)nc2)cn1
active: [4] 6.58% | [7] -3.27% | [11] 8.53%
inactive: [1] 31.3% | [2] 49.8% | [3] 57.6% | [5] 31.6% | [6] 26.4% | [8] 17.8% | [9] 18.1% | [10] 31.4% | [12] 29.1% | [13] 38.5% | [14] 43.9% | [15] 43.9% | [16] 59% | [17] 35.6% | [18] 53.6%

O=C(Cn1cc(CN2C(=O)c3ccc([N+](=O)[O-])cc3C2=O)nn1)Nc1ccc(F)cc1Cl
inactive: [1] 101% | [2] 97.7% | [3] 101% | [4] 91.2% | [5] 96.9% | [6] 89.9% | [7] 85.8% | [8] 95.6% | [9] 108% | [11] 100% | [12] 96.8% | [13] 102% | [14] 106% | [19] 89.7% | [15] 100% | [17] 111% | [18] 98.3%

CC1(C)CC[C@]2(C(=O)N3CCCNCC3)CC[C@]3(C)C(=CC[C@@H]4[C@@]5(C)CCC(=O)C(C)(C)[C@@H]5CC[C@]43C)[C@H]2C1
inactive: [1] 108% | [2] 103% | [3] 98.7% | [4] 97.1% | [5] 105% | [6] 89% | [7] 109% | [8] 90.6% | [9] 106% | [11] 98.7% | [12] 103% | [13] 104% | [14] 116% | [15] 117% | [17] 106% | [18] 100%

CCOC(=O)c1c(NC(=O)c2cccc(C(F)(F)F)c2)sc2c(CN3CCN(C)CC3)c(O)ccc12
inactive: [1] 94.7% | [2] 70.4% | [7] 77.5% | [10] 23.5% | [14] 26.8% | [19] 97.3% | [16] 65.6% | [17] 76.3%
active: [3] -83.7% | [4] -52.7% | [5] -98.8% | [6] -73.9% | [8] -23.8% | [9] -27.8% | [11] -28.8% | [12] -35.2% | [13] -77.9% | [15] -86.1% | [18] -38.2%

C#C[C@]1(O)CC[C@H]2[C@@H]3CC=C4c5sc(-c6ccccn6)nc5CC[C@]4(C)[C@H]3CC[C@@]21C
inactive: [1] 70.7% | [2] 77.7% | [3] 87.2% | [4] 104% | [5] 75.8% | [6] 87.7% | [7] 70.6% | [8] 37.5% | [9] 21.7% | [10] 29.3% | [12] 91.8% | [13] 94.2% | [14] 98.6% | [19] 76.8% | [15] 88.9% | [16] 88% | [17] 14.4% | [18] 89.8%

CC1=CC(=O)CC(C)(C)[C@@]1(O)/C=C/C(C)=C\C(=O)O
active: [1] -52.4% | [2] -29.6% | [3] -15.1% | [20] -31.6% | [4] -25.5% | [5] -7.21% | [7] -72.7% | [8] 0.0714% | [9] -9.99% | [10] 0.555% | [11] -28.4% | [12] -11.9% | [13] -25% | [14] -15.9% | [15] -12.5% | [16] -19.5% | [17] -8.17% | [18] -15.6%

COc1ccc(C2CC(c3ccc(Nc4nc(NCCO)nc(Nc5ccc(Cl)cc5)n4)cc3)=Nc3c(N)nc(N)nc3N2)cc1 (stereo not given)
active: [8] -17.9% | [9] 3.14% | [11] -4.52%
inactive: [1] 89.5% | [2] 107% | [3] 85.1% | [4] 107% | [5] 90.1% | [6] 61.1% | [7] 42.7% | [12] 40% | [13] 121% | [14] 66.9% | [19] 112% | [17] 94.9% | [18] 76%

CC(C)=CCc1c2c(c(O)c3c1O[C@]14C(=C[C@@H]5C[C@H]1C(C)(C)O[C@@]4(C/C=C(/C)C(=O)O)C5=O)C3=O)CC(O)C(C)(C)O2 (stereo not given in full)
inactive: [3] 12.9% | [14] 18.7% | [19] 30.4% | [17] 15.7% | [18] 18%
active: [1] -71.3% | [2] -32.5% | [20] -57.1% | [5] -11% | [7] -75.6% | [8] 5.72% | [9] -7.09% | [10] -5.31% | [11] -18.5% | [12] -25.1% | [13] -10.7% | [15] 5.2% | [16] -96.4%

O=C1c2c(O)cc(O)cc2O[C@@H](c2ccc(O)cc2)[C@@H]1c1c(O)cc(O)c2c(=O)cc(-c3ccc(O)c(O)c3)oc12
inactive: [1] 117% | [2] 91.9% | [3] 105% | [20] 97.3% | [5] 85% | [7] 120% | [8] 114% | [9] 121% | [10] 103% | [11] 100% | [12] 101% | [13] 98.6% | [14] 97.8% | [19] 86.5% | [15] 101% | [16] 106% | [17] 102% | [18] 95.7%

O=C1C[C@@H](c2ccccc2)Oc2c(Cc3ccccc3O)c(O)c(Cc3cc(Cc4cc(Cc5ccccc5O)ccc4O)ccc3O)c(O)c21
inactive: [1] 110% | [2] 93.2% | [3] 100% | [4] 147% | [5] 94.4% | [6] 75.5% | [7] 98.3% | [8] 91.5% | [9] 76.3% | [10] 99.5% | [11] 88% | [12] 97.2% | [13] 107% | [14] 99.6% | [19] 103% | [15] 82.6% | [16] 96.4% | [17] 85.4% | [18] 106%

CN1CCN(c2ccc3c(C(N)=O)c(NC(=O)c4ccc(C(C)(C)C)cc4)sc3c2)CC1
inactive: [1] 97.4% | [2] 85.2% | [3] 90% | [4] 123% | [5] 96.4% | [6] 100% | [8] 53.3% | [9] 41.9% | [10] 34.7% | [11] 20.1% | [12] 95.4% | [13] 81.1% | [14] 92.3% | [19] 107% | [15] 90.3% | [16] 79.3% | [17] 91.2% | [18] 85.9%
